# Measurements from PubChem BioAssay (NCI).
# The panel holds about 79,000 compounds, 15% with a hit somewhere; the sample as a whole holds those more often. Values without a mark were called inactive. The source made the active and inactive calls. Rule as the data show it: active = growth inhibition above about 70%; inactive = the rest.
# Experiment: NCI Yeast Anticancer Drug Screen. Data for the mec2-1 strain (AID 157)
# Settings: S. cerevisiae mec2-1 strain, at 50.0 µM, stronger effect = higher value
# Summary of the method: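 Test agents were screened against the mec2-1 yeast strain, with defined DNA repair or cell cycle alteration. Growth was scored as inhibition against vehicle-only controls.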
row,SMILES,growth inhibition
1,Nc1cc(=O)c2n[nH]nc2[nH]1,0.7%
2,CCCCCCCCCCCCCCCCCC[N+](C)(C)Cc1c(Cl)c(Cl)c(Cl)c(Cl)c1Cl,8.9%
3,CCNC(=O)NCC,-19.4%
4,COc1ccccc1C(=O)C(CN(C)C)CN(C)C,-19.2%
5,O=C1C=C(N2CCCC2)CC1,3.1%
6,COC(=O)C1C(C(=O)OC)C(C(=O)OC)C1C(=O)OC (stereo not drawn),-0.35%
7,O=C(SCCN1CCCC1)C(O)(c1ccccc1)C1CCCC1 (stereo not drawn),-6%
8,CC(=O)C1=CCC2[C@H]3CC=C4C[C@H](O)CC[C@@]4(C)C3CC[C@@]12C (stereo partly drawn),55.2%
9,O=C(c1ccccc1)c1ccccc1NCC(O)COc1cccc2ccccc12 (stereo not drawn),-19.9%
10,O=C(CCN1CCC2CCC(C2)C1)c1ccc(Cl)cc1 (stereo not drawn),3.35%
11,O=C(O)c1cc(O)c(C(=O)O)cc1O,-9.15%
12,CCOC(=O)c1[nH]n(-c2ccccc2)c(=O)c1C=NC(=S)c1cccnc1,2.1%
13,CCCCSc1nc(NCC)nc(NCC)n1,38.9%
14,CC(C)C(NC(=O)C1CCCN1)P(=O)(O)O (stereo not drawn),1.7%
15,COc1cc(OC)c2c(c1)OC(c1ccccc1)CC2=O (stereo not drawn),3.05%
16,CCC(CC)(CO)CO,-5.75%

# Experiment: NCI Yeast Anticancer Drug Screen. Data for the sgs1 mgt1 strain (AID 161);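 also: 0% = growth of cultures given vehicle only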
# Settings: S. cerevisiae sgs1 mgt1 strain, at 50.0 µM, stronger effect = higher value
# Summary of the method: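 Genetically altered yeast, compound exposure, growth inhibition relative to vehicle.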
row,SMILES,growth inhibition
1,CCOC(=O)C(CC)(C(=O)OCC)C(C)CC (stereo not drawn),15.1%
2,Cc1ccc(S(=O)(=O)C(CCC(=O)c2ccccc2)(CCC(=O)c2ccccc2)[N+](=O)[O-])cc1,-10%
3,CCC[CH2][Sn]([CH2]CCC)([O]C(=O)c1cccc(F)c1F)[O][Sn]([CH2]CCC)([CH2]CCC)[O]C(=O)c1cccc(F)c1F,91.2% (active)
4,O=C1c2ccccc2C2(O)NC(=S)N(c3ccccc3)C12O (stereo not drawn),4.95%
5,NC(C(=O)O)C(F)(F)C(=O)O (stereo not drawn),-2.7%
6,CC1=C(C)Cc2c(-c3ccccc3)oc(-c3ccccc3)c2C1,0.7%
7,O=C(O)c1ccc2c([N+](=O)[O-])cccc2n1,14.3%
8,O=[N+]([O-])c1ccc(Oc2cccc3ccccc23)c([N+](=O)[O-])c1,18.5%
9,CCOc1ncnc2ccc(Cl)cc12,-4.45%
10,CN(C)c1nc(NN)c2c(-c3ccccc3)c(-c3ccccc3)oc2n1,2.3%
11,CCOC(=O)NCc1cccc2ccccc12,-10.3%
12,NNC(=O)c1cccc(C(=O)NN)n1,8.55%
13,Cc1cccc(N=NC2Sc3nc4ccccc4n3C2=O)c1 (stereo not drawn),-20.1%
14,O=C(/C=C/c1ccc(O)c(O)c1)c1ccc(O)cc1O,-24.2%
15,CCCCCCCCCCCCCC(=O)Oc1ccc([N+](=O)[O-])cc1,-13.1%
16,COc1ccc(-c2nnc(-c3ccc(OC)cc3)nn2)cc1,-7.1%

row,SMILES,growth inhibition
1,[O-][n+]1c2ccc(Cl)cc2nc2ccc(Cl)cc21,-8.25%
2,CN1C(=O)CC2(C)c3cc(O)ccc3N(C)C12 (stereo not drawn),54.5%
3,CN1NC(c2ccccc2)=NN=C1c1ccccc1,11.3%
4,Cc1ccc(C2(O)c3ccccc3N=NN2C)cc1 (stereo not drawn),4%
5,Nc1ncnc(N)c1NC(=O)c1ccccc1,-24.4%
6,S=C(/C=C1\SC(=Nc2ccccc2)C(=Nc2ccccc2)N1c1ccccc1)Nc1ccccc1,-9.6%
7,CNc1ccccc1C(=O)N/N=C/c1cccc([N+](=O)[O-])c1,-39%
8,CCCCCCCCSc1nc(Nc2cc(C(C)(C)C)c(O)c(C(C)(C)C)c2)nc(SCCCCCCCC)n1,13.1%
9,Nc1cc(=O)c2n[nH]nc2[nH]1,-17.1%
10,CCCCCCCCCCCCCCCCCC[N+](C)(C)Cc1c(Cl)c(Cl)c(Cl)c(Cl)c1Cl,20.4%
11,CCNC(=O)NCC,-32.7%
12,COc1ccccc1C(=O)C(CN(C)C)CN(C)C,6.65%
13,O=C1C=C(N2CCCC2)CC1,-0.2%
14,COC(=O)C1C(C(=O)OC)C(C(=O)OC)C1C(=O)OC (stereo not drawn),-0.45%
15,O=C(SCCN1CCCC1)C(O)(c1ccccc1)C1CCCC1 (stereo not drawn),-5.3%
16,CC(=O)C1=CCC2[C@H]3CC=C4C[C@H](O)CC[C@@]4(C)C3CC[C@@]12C (stereo partly drawn),49.8%
